What all share (assay): NCI-60 one-dose screen, 48 h (100 = growth as untreated, 0 = no growth, -100 = all killed)
Common to all, as to details: 10 µM unless noted

Experiment [1] has as its system HCT-15 colon.
Experiment [2] relates to SNB-75 CNS.
In experiment [3] the test system is SNB-19 CNS.
Experiment [4] relates to U251 CNS.
The subject of experiment [5] is PC-3 prostate.
In experiment [6] the test system is SK-MEL-5 melanoma.
The test system of experiment [7] is UACC-62 melanoma.
Experiment [8] deals with LOX IMVI melanoma.
For experiment [9], the system named is SK-MEL-28 melanoma.

The panel holds about 83,000 compounds, 20% with a hit somewhere; the sample as a whole holds those more often.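 Note: values are percent growth. 100 is the growth of untreated cells, values between 100 and 0 indicate rising inhibition; between -100 and 0 indicates cell death.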 A number with no mark means an inactive call. Activity calls are given as the source filed them. The calls were made as follows: active = growth percent below 10; inactive = the rest.

On to `COc1ccccc1/C=C/c1cccc(NC(=S)NCCCCN(C)C)c1`, for which the growth is -100% (active) in experiment [1]; -80.1% (active) in [2]; -84.1% (active) in experiment [3]; -64.7% (active) in experiment [4]; -46.9% (active) in [5]; -97% (active) in [6]. For the same compound, the figures for the growth in experiment [7], in experiment [8] and in [9] were -98.5% (active), -98.4% (active) and -98.8% (active), respectively.

For the compound `NS(=O)(=O)c1ccc(N2N=C(c3ccc(NC(=O)Nc4ccccc4)cc3)CC2c2ccc(Br)cc2)cc1` (centres undefined), the growth in experiment [1] is -89.1% (active); in [2], -43.1% (active); in experiment [3], -98.2% (active); in experiment [4], -86.2% (active); in experiment [5], -45.2% (active); in experiment [6], -99.8% (active). Also, the growth was -96.2% (active) in experiment [7], -100% (active) in experiment [8] and -98.1% (active) in experiment [9].

With `Nc1cc2ccccc2c(=O)n1NC(=O)c1ccccc1`, the growth in [1] is 93.8%; in experiment [2], 80.3%; in experiment [3], 93.7%; in [4], 106%; in [5], 91.7%; in experiment [6], 96%. For the same compound, the growth in experiment [7] was 76.5%; in [8], 88%; in experiment [9] it was 98.8%.

Regarding `CNS(=O)(=O)N1CCc2c(Br)c3c(c(OC)c2C1CCc1ccccc1)OCO3` (centres undefined), the growth in [1] was 2.11% (active); in experiment [2], -38.4% (active); in [3], 4.35% (active); in [4] it was -63.6% (active); in [5] it was 4.03% (active); in [6] it was -100% (active). Moreover, the figures for the growth in [7], in experiment [8] and in [9] were -78.7% (active), -95.1% (active) and -77.9% (active), respectively.

Consider `CN(C)CCCNC(=S)Nc1ccc(/C=C/c2ccc(Cl)cc2)cc1`, for which the growth in [1] was -93.8% (active); in experiment [2], 8.9% (active); in experiment [4], -2.11% (active); in experiment [5], -35.3% (active); in experiment [6], -98.6% (active); in experiment [7], -82.3% (active). Also, the results for the growth in [8] and in experiment [9] were -64.5% (active) and -97.6% (active), respectively.

Regarding `Cc1cc(C2(c3cc(C)c(OCC(O)CNc4c(C)n(C)n(-c5ccccc5)c4=O)cc3C(C)C)OC(=O)c3ccccc32)c(C(C)C)cc1OCC(O)CNc1c(C)n(C)n(-c2ccccc2)c1=O` (centres undefined), the growth is 19.7% in experiment [1]; 46.6% in experiment [2]; 48.9% in experiment [3]; 22.5% in experiment [4]; 12.9% in experiment [5]; -25.3% (active) in experiment [6]. For the same compound, the growth is 24.4% in experiment [7], 18.3% in experiment [8] and 33.8% in [9].

Take `CN(C)C(=O)c1cc(-c2ccc3ncnc(N4CCc5cc(F)c(Cl)cc54)c3c2)cnc1N`: the growth was -70.8% (active) in experiment [1]; -28.8% (active) in experiment [2]; -19.8% (active) in [3]; -55.7% (active) in [4]; 0.623% (active) in [5]; -98.9% (active) in experiment [6]. Also, the growth was -83.7% (active) in experiment [7], -69.3% (active) in experiment [8] and 0.025% (active) in experiment [9].

For the compound `Cc1cc(N=C(N)c2ccccc2)ccc1OCCCCCCCCn1ccnc1`, the growth in experiment [1] was 7% (active); in experiment [2] it was 12.5%; in [3], 19.3%; in [5] it was 27.8%; in experiment [7], -3.8% (active); in experiment [8], -80.7% (active). The growth in experiment [9] is -68.5% (active).

`Cn1cc(-c2cc(N)n3nc(-c4c[nH]c5ccc(Cl)cc45)cc3n2)c2cccnc21`: the growth in experiment [1] is -56.7% (active); in [2] it was -57.5% (active); in experiment [3], -78.3% (active); in [4] it was -82% (active); in experiment [5], -51.6% (active); in experiment [6] it was -97.4% (active). In addition, the growth was -86.4% (active) in [7], -93.6% (active) in experiment [8] and -93.7% (active) in experiment [9].

Take `O=C(COc1ccc(/C=C2/C(=O)Nc3ccc(Cl)cc32)cc1)Nc1ccc(Br)cc1`: the growth is -23% (active) in [1]; -57% (active) in experiment [2]; 5.08% (active) in experiment [3]; -88.4% (active) in experiment [4]; -38.9% (active) in experiment [5]; -14.8% (active) in [6]. Besides, the values for the growth in experiment [7], in [8] and in [9] were 0.1% (active), -89.4% (active) and -26.7% (active), respectively.

Take `COc1ccc2[nH]c(O)c(N=Nc3nc(-c4ccc(Br)cc4)cs3)c2c1`: the growth in experiment [1] is 2.5% (active); in [2] it was -41.4% (active); in [3], 36.4%; in experiment [4] it was -39.5% (active); in [5], 21%; in [6], 35.1%. In addition, the figures for the growth in experiment [7], in experiment [8] and in experiment [9] were 18.7%, 4.53% (active) and 15.4%, respectively.

`CN(C)CCOc1ccc(C(=O)C2[C@H](c3ccc(Cl)cc3)[C@@H](c3ccccc3)NC23C(=O)Nc2ccc(Cl)cc23)cc1` (some centres undefined): the growth is -91.5% (active) in experiment [1]; -90.7% (active) in experiment [2]; -82.9% (active) in [4]; -89.9% (active) in [5]; -98.2% (active) in experiment [6]; -78.3% (active) in experiment [7]. Further, the growth in experiment [8] is -96.3% (active); in [9] it was -93.4% (active).

Values taken from PubChem BioAssay (NCI).
